Test [1] can be described thus: antimalarial activity against Dd2 strain (AID 2302;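 active = growth inhibition above 50% at the single 2 µM test dose, taken to imply half-maximal potency below 2 µM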;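 also: 0% = DMSO untreated growth and 100% = chloroquine plus artemisinin killed control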). The settings on record: P. falciparum Dd2 in RBCs, LDH growth readout, 72 h; at 2 µM; hits give high values.
Test [2] is described as follows: human hepatoma cell viability loss – ATP luminescence, cytotoxicity control for P. falciparum antimalarial project, primary screen (AID 2303;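 active = inhibition above 50%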;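 also: 0% = DMSO wells and 100% = digitonin-killed cells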). The settings on record: HepG2 viability, 24-48 h, at 10 µM, hits give high values.
Test [3] has as its target L-lactate dehydrogenase (Plasmodium falciparum (isolate CDC / Honduras)) (UniProt Q27743). Nature of the test: PfLDH activity inhibition – cell lysate, 3D7 strain, counter-screen for P. falciparum growth inhibition project (AID 2304).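 Also: 0% = vehicle and 100% = reference inhibitor.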 The settings on record: P. falciparum 3D7 crude extract, LDH APAD/NBT absorbance; at 2 µM; hits give high values.
Test [4] can be described thus: inhibition of 3D7 malaria parasite growth – strain 3D7 (AID 2306).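 Also: 0% = DMSO wells and 100% = chloroquine plus artemisinin control wells.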 The settings on record: P. falciparum 3D7 erythrocytic growth, LDH absorbance, 72 h; at 2 µM; hits give high values.
Test [5] addresses Calcium-dependent protein kinase 1 (Plasmodium falciparum (isolate 3D7)) (UniProt P62344). The test is described as follows: PfCDPK1 kinase inhibitors, biochemical, TCAMS library (AID 1159585; cut-off not given, nearly all actives have IC50 up to about 0.98 µM;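 also: inhibitors leave more ATP so luminescence rises with inhibition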). The settings on record: recombinant PfCDPK1, Kinase-Glo ATP depletion luminescence.
Test [6] concerns the target Plasmodium falciparum protein kinase 6 (PK6, PF3D7_1337100) (UniProt Q8IDW1). The test is described as follows: PfPK6 kinase inhibitors, biochemical, TCAMS library (AID 1159586). The settings on record: recombinant PfPK6, Kinase-Glo ATP depletion luminescence.
Test [7] has as its target Protein kinase 7 (PK7), Plasmodium falciparum 3D7 (PF3D7_0213400) (UniProt Q7YTF7). Nature of the test: inhibition of Plasmodium PK7 catalytic activity – biochemical, TCAMS antimalarial set, Kinase-Glo luminescence (AID 1159587). The settings on record: recombinant PfPK7, Kinase-Glo ATP depletion luminescence.
Test [8] has as its target Calcium-dependent protein kinase 4 (Plasmodium falciparum (isolate 3D7)) (UniProt Q8IBS5). The test is described as follows: PfCDPK4 kinase inhibitors, biochemical, TCAMS library (AID 1159588; cut-off not given, nearly all actives have IC50 up to about 0.91 µM). The settings on record: recombinant PfCDPK4, Kinase-Glo ATP depletion luminescence.

Among the data in PubChem BioAssay are growth inhibition, inhibition and outcome values, retold here.

A number with no mark means an inactive call. For part of these data: Measured potencies and affinities stand elsewhere. Active and inactive are the calls of the source. Unless noted, no rule for the calls is given here.

Chain of L-lactate dehydrogenase (Plasmodium falciparum (isolate CDC / Honduras)) (Q27743 whole entry, looked up): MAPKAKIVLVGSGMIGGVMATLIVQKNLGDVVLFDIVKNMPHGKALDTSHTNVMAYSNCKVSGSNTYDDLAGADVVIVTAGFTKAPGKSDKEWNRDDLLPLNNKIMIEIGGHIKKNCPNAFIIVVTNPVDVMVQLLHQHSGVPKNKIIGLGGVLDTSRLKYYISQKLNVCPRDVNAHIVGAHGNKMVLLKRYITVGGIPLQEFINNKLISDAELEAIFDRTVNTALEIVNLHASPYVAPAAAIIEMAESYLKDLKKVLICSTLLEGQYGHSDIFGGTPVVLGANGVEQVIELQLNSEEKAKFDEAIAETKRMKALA
Chain of Plasmodium falciparum protein kinase 6 (PK6, PF3D7_1337100) (Q8IDW1 1-305): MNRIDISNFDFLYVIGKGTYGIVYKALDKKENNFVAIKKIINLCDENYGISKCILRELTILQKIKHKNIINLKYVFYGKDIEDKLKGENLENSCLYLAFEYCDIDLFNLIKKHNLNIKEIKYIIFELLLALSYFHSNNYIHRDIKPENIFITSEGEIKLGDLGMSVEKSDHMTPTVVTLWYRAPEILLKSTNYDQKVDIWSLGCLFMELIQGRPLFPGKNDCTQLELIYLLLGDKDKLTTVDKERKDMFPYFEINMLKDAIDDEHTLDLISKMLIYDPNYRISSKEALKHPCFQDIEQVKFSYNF
Chain of Calcium-dependent protein kinase 4 (Plasmodium falciparum (isolate 3D7)) (Q8IBS5 whole entry, looked up): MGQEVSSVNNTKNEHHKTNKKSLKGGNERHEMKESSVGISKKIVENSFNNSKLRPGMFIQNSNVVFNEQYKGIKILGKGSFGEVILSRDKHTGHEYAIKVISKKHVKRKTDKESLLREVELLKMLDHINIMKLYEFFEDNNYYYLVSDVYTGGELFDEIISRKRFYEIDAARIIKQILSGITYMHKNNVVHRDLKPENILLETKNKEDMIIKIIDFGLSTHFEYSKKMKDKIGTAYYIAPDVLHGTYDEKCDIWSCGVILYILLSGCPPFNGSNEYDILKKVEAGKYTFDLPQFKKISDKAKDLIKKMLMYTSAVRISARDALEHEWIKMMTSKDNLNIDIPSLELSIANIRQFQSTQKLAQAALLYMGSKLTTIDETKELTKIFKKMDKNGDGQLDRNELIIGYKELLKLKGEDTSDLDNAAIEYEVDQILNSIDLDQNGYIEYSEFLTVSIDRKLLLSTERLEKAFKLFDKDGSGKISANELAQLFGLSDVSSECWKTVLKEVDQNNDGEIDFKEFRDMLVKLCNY
Chain of Calcium-dependent protein kinase 1 (Plasmodium falciparum (isolate 3D7)) (P62344 whole entry, looked up): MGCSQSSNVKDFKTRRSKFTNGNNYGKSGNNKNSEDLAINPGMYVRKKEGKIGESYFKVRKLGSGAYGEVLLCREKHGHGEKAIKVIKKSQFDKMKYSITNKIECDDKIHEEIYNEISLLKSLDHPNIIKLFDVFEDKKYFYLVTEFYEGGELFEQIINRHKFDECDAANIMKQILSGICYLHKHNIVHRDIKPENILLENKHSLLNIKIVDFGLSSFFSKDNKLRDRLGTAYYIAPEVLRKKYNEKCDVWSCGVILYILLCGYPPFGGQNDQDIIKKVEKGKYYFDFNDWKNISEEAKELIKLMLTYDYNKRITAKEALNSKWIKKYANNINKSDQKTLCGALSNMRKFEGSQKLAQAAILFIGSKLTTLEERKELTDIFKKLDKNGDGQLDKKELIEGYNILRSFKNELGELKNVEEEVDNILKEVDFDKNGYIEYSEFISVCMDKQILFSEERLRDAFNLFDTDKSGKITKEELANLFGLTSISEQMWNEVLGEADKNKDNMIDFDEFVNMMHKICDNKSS
Chain of Protein kinase 7 (PK7), Plasmodium falciparum 3D7 (PF3D7_0213400) (Q7YTF7 1-343): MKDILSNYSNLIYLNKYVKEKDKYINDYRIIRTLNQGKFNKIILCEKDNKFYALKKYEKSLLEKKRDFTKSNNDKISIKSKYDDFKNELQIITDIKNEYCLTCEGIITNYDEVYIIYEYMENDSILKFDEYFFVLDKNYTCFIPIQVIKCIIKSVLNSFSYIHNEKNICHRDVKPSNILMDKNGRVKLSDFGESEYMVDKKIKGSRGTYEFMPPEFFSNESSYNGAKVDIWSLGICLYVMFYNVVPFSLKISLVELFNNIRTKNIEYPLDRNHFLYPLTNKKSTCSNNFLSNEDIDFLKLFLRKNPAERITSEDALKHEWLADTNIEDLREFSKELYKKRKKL

Turning to `CCCNC(=O)C1CCN(C(c2ccccc2)c2ccc(Cl)c(Cl)c2)CC1` (centres undefined), the growth inhibition in test [1] and in test [4] was 90% (active) each time. Also, the inhibition in test [2] is 15%; in test [3] it was 1%. Also, the outcome in test [5], in test [6], in test [7] and in test [8] was inactive.
Turning to `Cc1ccc(NC(=O)c2cn(-c3ccccc3)nc2-c2ccc(F)cc2)cc1[N+](=O)[O-]`, the growth inhibition in test [1] is 38%; in test [4], 92% (active). For the same compound, the inhibition was 6% in test [2] and 8% in test [3]. The outcome in test [5], in test [6], in test [7] and in test [8] was inactive.
Regarding `N=c1n(Cc2ccccc2)c2ccccc2n1CC(O)c1ccc(Cl)c(Cl)c1` (centres undefined), the growth inhibition was 98% (active) in test [1] and 95% (active) in test [4]. Besides, the inhibition was 40% in test [2] and 4% in test [3]. The result in test [5], in test [6], in test [7] and in test [8] was inactive.
`CCn1cc(CN2CCCC(C(=O)Nc3ccc(-c4nc5ccccc5[nH]4)cc3)C2)c(C)n1` (centres undefined): the growth inhibition is 28% in test [1] and 100% (active) in test [4]. Also, the inhibition in test [2] was 22%; in test [3], 2%. The result in test [5], in test [6], in test [7] and in test [8] was inactive.
As to `CC(C)CCN1C(=O)C(NC(=O)Oc2ccccc2)C(=O)N(CC23CC4CC(CC(C4)C2)C3)c2ccccc21` (centres undefined), the values for the growth inhibition in test [1] and in test [4] were 4% and 95% (active), respectively. For the same compound, the inhibition in test [2] was 3%; in test [3] it was 0%. The outcome in test [5], in test [6], in test [7] and in test [8] was inactive.
Take `Cc1cc(NC(=O)Nc2ccc3nc(C)oc3c2)c2cc(Cl)ccc2n1`: the growth inhibition is 57% (active) in test [1] and 100% (active) in test [4]. The inhibition in test [2] is -10%; in test [3], -2%. Further, the result in test [5], in test [6], in test [7] and in test [8] was inactive.
Turning to `CN(C(=O)c1ccc(Br)cc1)c1ccccc1[N+](=O)[O-]`, the values for the growth inhibition in test [1] and in test [4] were 0% and 96% (active), respectively. The results for the inhibition in test [2] and in test [3] were 3% and 2%, respectively. Moreover, the outcome in test [5], in test [6], in test [7] and in test [8] was inactive.
`CCN(CCCN1CCCCC1)c1cc(C)nc(Nc2ccc(C)c(C)c2)n1`: the growth inhibition was 60% (active) in test [1] and 101% (active) in test [4]. Also, the figures for the inhibition in test [2] and in test [3] were 30% and -3%, respectively. The result in test [5], in test [6], in test [7] and in test [8] was inactive.
On to `CC(C)C(=O)n1ncc2c3c(N)nc(N)nc3ccc21`, for which the growth inhibition in test [1] was 3%; in test [4], 87% (active). Also, the inhibition is 0% in test [2] and -5% in test [3]. Also, the outcome in test [5], in test [6], in test [7] and in test [8] was inactive.
With `O=C(/C=C/c1ccc(Cl)c(Cl)c1)NCCCCCN1CCC(NC(=O)NC2CCCCCC2)CC1`, the growth inhibition in test [1] was 41%; in test [4], 99% (active). Besides, the inhibition was 15% in test [2] and -3% in test [3]. The outcome in test [5], in test [6], in test [7] and in test [8] was inactive.
On to `Cc1cc2ncc(C(N)=O)c(Nc3ccc(N4CCOCC4)cc3)c2cc1S(C)(=O)=O`, for which the figures for the growth inhibition in test [1] and in test [4] were 96% (active) and 100% (active), respectively. The inhibition in test [2] was -10%; in test [3] it was -5%. Besides, the result in test [5], in test [6], in test [7] and in test [8] was inactive.
Regarding `Cc1cc(C)n2nc(C(=O)Nc3cc(C(F)(F)F)ccc3N3CCOCC3)nc2n1`, the growth inhibition is 91% (active) in test [1] and 94% (active) in test [4]. In addition, the inhibition in test [2] was 2%; in test [3] it was -3%. The outcome in test [5], in test [6], in test [7] and in test [8] was inactive.
For `CCOC(=O)C1=C(C)NC(C)=C(C(=O)OCC)C1(C(=O)OCc1ccccc1)c1cccc(C(F)(F)F)c1`, the growth inhibition in test [1] was 60% (active); in test [4], 88% (active). Moreover, the inhibition in test [2] was -17%; in test [3], 5%. In addition, the outcome in test [5], in test [6], in test [7] and in test [8] was inactive.
For the compound `Cc1cccc2[nH]c(-c3cccc(-c4cccc(CNCc5cnn(-c6ccccc6)n5)c4)c3)nc12`, the figures for the growth inhibition in test [1] and in test [4] were 38% and 99% (active), respectively. In addition, the inhibition in test [2] was 12%; in test [3] it was 1%. Besides, the result in test [5], in test [6], in test [7] and in test [8] was inactive.
For the compound `CS(=O)(=O)CCNCc1cccc(-c2cc3nccc(Nc4ccc(Oc5ccccc5)cc4)c3cc2Cl)c1`, the growth inhibition in test [1] is 82% (active); in test [4], 100% (active). Also, the inhibition in test [2] was 2%; in test [3], -3%. Further, the outcome in test [5], in test [6], in test [7] and in test [8] was inactive.
As to `COc1ccc2c(NN=Cc3ccncc3)ccnc2c1`, the growth inhibition in test [1] was 6%; in test [4] it was 95% (active). Besides, the inhibition in test [2] was -12%; in test [3], -3%. Also, the result in test [5], in test [6], in test [7] and in test [8] was inactive.
For the compound `CN(Cc1cccc(O)c1)C1CCN(c2cc(NC(=O)c3ccc(F)cc3)ccn2)C1` (centres undefined), the growth inhibition was 6% in test [1] and 91% (active) in test [4]. For the same compound, the inhibition in test [2] and in test [3] was 5% in each case. Besides, the result in test [5], in test [6], in test [7] and in test [8] was inactive.
Regarding `Fc1ccc(-c2csc3ncnc(Cl)c23)cc1`, the growth inhibition in test [1] is 95% (active); in test [4], 94% (active). Also, the inhibition is 3% in test [2] and -1% in test [3]. The result in test [5], in test [6], in test [7] and in test [8] was inactive.
